Data published in PubChem BioAssay (NCI).
This is part of a sample that, as a whole, favours compounds with a hit. Of some 83,000 tested, about 20% had one in any assay.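 Compound tested at a single concentration for 48 hours in 96-well plates; a percent growth value below 10 was scored as active.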 Unmarked numbers belong to inactive results. Calls of active or inactive are those of the source.

The compounds below were run on NCI-H460 lung (assay: NCI-60 one-dose screen, 48 h (100 = growth as untreated, 0 = no growth, -100 = all killed)). Conditions: 10 µM unless noted.
`O=C(Nc1ccc(Cl)cc1)C1=NCCCCN1` showed a growth of 86.3%. With `Fc1ccc(/C=C/c2cc(/C=C/c3ccc(F)cc3)n(-c3cc(F)cc(F)c3)n2)cc1` the growth was 107%. For `Nc1n[nH]c2cccc(C#Cc3cccc(C(=O)Nc4ccc(Cl)c(C(F)(F)F)c4)c3)c12`, the growth was 64.3%. Work on `CC/C(=C(/c1ccc(Cl)cc1)c1ccc(OCCN2CCCCCC2)cc1)c1ccccc1` yielded a growth of 56.4%. Work on `COC(CCP(=O)(c1ccccc1)c1ccccc1)(C(=O)c1ccccc1)c1ccccc1` (centres undefined) yielded a growth of 50%. Work on `CC(=O)CC(=O)c1ccccc1.[Cu+2]` yielded a growth of 110%. `CN1CCN(Cc2ccc(NC(=O)c3cncc(C#Cc4cnc(N)c5ccc(C#N)cc45)c3)cc2C(F)(F)F)CC1` was tested, and the growth was -49.3% (active). `CNC(=O)c1cc(Oc2ccc3nc(NC(=O)NC(C)C)sc3c2)ccn1` gave a growth of 86.8%. In the case of `N/C(=N\c1nc2ccccc2s1)NC(=O)Nc1ccccc1`, the growth is reported as 14.4%. `CCOC(=O)/C(=C\c1ccccc1Cl)P(=O)(OCC)OCC` gave a growth of 61.9%. Compound `O=C(/C=C/c1ccc(Cl)cc1)c1ccc(-n2cc(CN3CCN(c4cc5c(cc4F)c(=O)c(C(=O)O)cn5C4CC4)CC3)nn2)cc1` has a growth of 82.2%. Compound `COc1cc2cc(Oc3ccc(NC(=O)Nc4ccc(Cl)c(Cl)c4)cc3)c(C)nc2cc1OCCN1CCCCC1` has a growth of 102%. `CCN(CC)CCN1C(=O)c2c(c(C)c3c(oc4cc(OC)ccc43)c2C)C1=O` gave a growth of 44.7%. For `Cn1ncc(CC(=O)O)c1-n1nnc2cc(Cl)ccc2c1=O`, the growth was 108%. With `COc1ccc(CNc2ccc3nc(CCC4CCCCC4)[nH]c3c2)cc1` the growth was 88.6%. `CC(C)(C)[C@H](OCc1cn([C@H]2C[C@@H](O)[C@@H](CO)O2)c(=O)[nH]c1=O)c1ccc(C#Cc2ccccc2)cc1[N+](=O)[O-]` showed a growth of 10.1%. In the case of `N#C/C(=C\c1cccc2cnccc12)N1N=NC2C=CC=CC21` (centres undefined), the growth is reported as 40.8%. `Cc1c2cnccc2c(C)c2c1c1cc(C(=O)O)ccc1n2C` was tested, and the growth was 1.58% (active). Work on `COCCn1cc(-c2nc(-c3cc4cccnc4n3C)cs2)c2cc(OC)ccc21` yielded a growth of 19.2%. `Cc1ccc(S(=O)(=O)N(CCC(=O)O)c2ccccc2)cc1` showed a growth of 112%. `C=CN(C(=O)N1CCN(c2cc3c(cc2F)c(=O)c(C(=O)O)cn3C2CC2)CC1)c1nc(-c2ccc(C)cc2)cs1` was tested, and the growth was 9.77% (active). `CCOC(=O)/C(=C/c1ccc([N+](=O)[O-])cc1)C(=O)c1ccccc1` gave a growth of 55.2%. With `CC(C)C(=O)Nc1ncc(C(=O)NCCN(Cc2ccccc2)C(=O)c2ccc(S(=O)(=O)Nc3ccccc3)cc2)s1` the growth was 99.8%. `OC1CSSC1Cn1cnc2c(Nc3ccc(F)c(Cl)c3)ncnc21` (centres undefined) gave a growth of 68.4%. In the case of `CCCCCCCCNc1ncnc2c1ncn2Cc1nnc2c3ccccc3c(Cl)nn12`, the growth is reported as 53.3%. `CN1C(=O)N(C)C2C1NN=c1s/c(=C\c3ccc(F)cc3)c(=O)n12` (centres undefined) gave a growth of 13%. With `COC(=O)c1cc(-c2cc(OC)c(OC)c(OC)c2)[nH]c1N/N=C/c1c(Cl)cccc1Cl` the growth was 2.31% (active). In the case of `COc1ccc(Nc2nc(Nc3cc(C)[nH]n3)c3cc(OC)c(OC)cc3n2)cc1`, the growth is reported as -75.9% [20 µM] (active). `CCN1C(=O)N(CC)C2C1NN=c1s/c(=C\c3ccc(F)cc3)c(=O)n12` (centres undefined) was tested, and the growth was 5.08% (active). `CC(C)c1nc(N(C)S(C)(=O)=O)nc(-c2ccc(F)cc2)c1/C=C/C(=O)C[C@@H](O)CC(=O)O` showed a growth of 108%. In the case of `C=C(C)[C@@H]1CC[C@]2(COCCCNCCCN)CC[C@]3(C)[C@H](CC[C@@H]4[C@@]5(C)CC[C@H](OCCCN)C(C)(C)[C@@H]5CC[C@]43C)[C@@H]12`, the growth is reported as -83% (active). `C=C(C)[C@@H]1CC[C@]2(COC(=O)c3cccnc3)CC[C@]3(C)[C@H](CC[C@@H]4[C@@]5(C)CCCN(C(=O)c6cccnc6)C(C)(C)[C@@H]5CC[C@]43C)[C@@H]12` gave a growth of 17.7%. For `COc1cccc(C2C(C#N)=C(N)Oc3c2ccc2ccccc32)c1` (centres undefined), the growth was 8.32% (active). `C#Cc1cccc(Nc2ncnc3ccc(-c4cnc(Cl)c(NS(C)(=O)=O)c4)cc23)c1` was tested, and the growth was 6.42% (active). In the case of `CCN1C(=O)N(CC)C2C1NN=c1s/c(=C3\C(=O)N(C)c4ccccc43)c(=O)n12` (centres undefined), the growth is reported as 6.21% (active). With `O=C(Nc1ncc(Cc2ccccc2)s1)c1ccc2c(c1)OCCO2` the growth was 5.11% (active). With `COc1cc(/C=C/c2cc(/C=C/c3ccc(O)c(OC)c3)n(C(=O)Nc3ccc(C)cc3C)n2)ccc1O` the growth was 1.87% (active). `CC(C)(C)CC(C)(C)Nc1c(-c2c(O)c3ccccc3oc2=O)nc2sccn12` was tested, and the growth was 111%. Work on `COc1ccc(Cn2cc3c(c2)-c2oncc2CC3)cc1` yielded a growth of 39.9%.
